Most compounds without a hit are left out; they make up all but 1.2% or so of the library.
uPA generation: inhibitors of cell surface uPA generation; AID 540303; Potency, µM (series often up to 38.3 µM), inactives show at the top dose activity change, negative = inhibition, hits mostly inhibitors; cell surface uPA generation assay, qHTS; hit rate 0.31% among 330,000; active = well fitted inhibition curve with a large enough effect; inconclusive = small, poorly fitted or top-dose-only effect; inactive = no such curve, though single readings can be large or run the other way; tested in mouse RAW 264.7 cells; also: potency is read from the fitted curve at half-maximal effect; nearly all actives have a fitted effect of over 55% in size
Six1-Eya2 blk: inhibitors of human Six1/Eya2 interaction; AlphaScreen GST-Six1/His-Eya2 binding, biochemical; hits give low values; activity change, % (concentration not given with the values); hit rate 0.56% among 360,000; AID 651725; in the data active = activity change below about -65%; inconclusive = mostly about -30% to -63%
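AlphaScreen with GST-Six1 and His-Eya2 (5X mix: 250 nM and 500 nM), glutathione donor and nickel acceptor beads; buffer 50 mM Tris pH 8.0, 300 mM NaCl, 1 mM TCEP; 1 h at 37 C in the dark.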
Eya2 phos inh: blocks the phosphatase activity of human Eya2; recombinant Eya2, OMFP fluorescence dephosphorylation (OMFP is methylfluorescein phosphate); Potency, µM (series often up to 76.9 µM), for inactives: at the highest dose activity, negative = inhibition, actives largely listed as inhibitors; O00167; AID 488837; hit rate 0.006% among 330,000; also: potency is read from the fitted curve at half-maximal effect
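Eya2 protein (added as 0.2 uM solution) was preincubated with compound for 10 min at ambient temperature in 50 mM HEPES pH 7.5, 50 mM NaCl, 5 uM MgCl2, 0.05% BSA, 1 mM DTT. OMFP (added at 50 uM) then reacted 10 min; fluorescence read at 485/525 nm.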
USP2a block: inhibitors of human ubiquitin-specific protease USP2a | O75604 | USP2 core, Ub-CHOP2 coupled fluorogenic reporter, 485/531 | AID 463254 | Potency, µM (doses to about 38.3 µM), without a hit: top-dose activity change, negative = inhibition, actives largely listed as inhibitors | hit rate 0.01% among 330,000;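 also: potency is read from the fitted curve at half-maximal effect; plate controls were DMSO wells for no effect and full inhibition by NEM control for full effect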
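USP2 core (10nM final) preincubated 30min RT with compound in 20mM Tris-HCl pH 8.0, 2mM CaCl2, 2mM beta-mercaptoethanol, 0.05% CHAPS; 25nM Ub-CHOP2 plus 25nM reporter substrate added, fluorescence (Ex485/Em531) read after 60min.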
L3MBTL1 inh: L3MBTL1 (human) inhibition; AID 485360; Q9Y468; hit rate 0.66% among 230,000; AlphaScreen L3MBTL1–H3K9me1 peptide binding; Potency, µM (top dose mostly 57.1 µM), for the others: at the highest dose activity, negative = inhibition, actives largely listed as inhibitors; also: potency is read from the fitted curve at half-maximal effect; nearly all actives have a fitted effect of over 60% in size
Target sequence (Q9Y468 whole entry, looked up): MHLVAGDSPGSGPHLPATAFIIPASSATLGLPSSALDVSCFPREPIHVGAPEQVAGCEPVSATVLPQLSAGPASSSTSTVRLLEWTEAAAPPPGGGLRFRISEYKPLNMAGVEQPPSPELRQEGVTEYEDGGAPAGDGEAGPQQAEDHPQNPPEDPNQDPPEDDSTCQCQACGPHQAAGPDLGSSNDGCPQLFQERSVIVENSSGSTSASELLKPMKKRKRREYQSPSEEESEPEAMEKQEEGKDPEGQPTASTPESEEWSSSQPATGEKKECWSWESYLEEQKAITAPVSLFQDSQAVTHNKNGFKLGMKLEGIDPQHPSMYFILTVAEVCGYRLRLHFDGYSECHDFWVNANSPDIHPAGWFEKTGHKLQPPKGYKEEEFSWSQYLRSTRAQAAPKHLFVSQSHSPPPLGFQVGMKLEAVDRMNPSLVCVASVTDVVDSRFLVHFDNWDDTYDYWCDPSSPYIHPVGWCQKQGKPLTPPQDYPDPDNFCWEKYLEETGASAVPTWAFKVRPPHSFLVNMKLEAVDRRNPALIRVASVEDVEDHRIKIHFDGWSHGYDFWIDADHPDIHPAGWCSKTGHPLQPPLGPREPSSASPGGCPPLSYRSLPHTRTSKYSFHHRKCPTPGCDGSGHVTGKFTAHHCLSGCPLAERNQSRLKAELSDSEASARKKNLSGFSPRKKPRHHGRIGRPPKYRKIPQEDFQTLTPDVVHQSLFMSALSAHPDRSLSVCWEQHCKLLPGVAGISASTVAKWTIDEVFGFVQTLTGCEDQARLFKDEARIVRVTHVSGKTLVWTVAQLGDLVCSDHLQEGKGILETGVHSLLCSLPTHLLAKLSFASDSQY
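L3MBTL1 50 nM + b-AHA-H3(1-15)K9me1 75 nM, 30 min RT; compound added, 30 min RT; streptavidin donor/Ni-chelate acceptor beads 10 ug/mL each final, 30 min RT dark; AlphaScreen read.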
CtBP-E1A blk: blocks the CtBP interaction with E1A; hit rate 0.49% among 340,000; AlphaScreen GST-E1A/His-CtBP binding, 1536-well; hits give low values; activity change, % (concentration not given with the values); AID 651724; in the data active = activity change below about -65%; inconclusive = mostly about -30% to -63%
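Protein mix (5X: 125 nM each GST-E1A, His-CtBP) was incubated with pinned compound 2 h at 37 deg C in dark, in 50 mM Tris pH 8.0 buffer with 300 mM NaCl. Glutathione donor and nickel acceptor beads followed; AlphaScreen signal read after 1 h.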
Numbers without * were called inactive; ? = inconclusive; nt = not tested or not shown; ! = not active in a repeat. Unless noted, calls follow the shape of the dose curve; as a rule, active = well fitted curve in the direction sought with a large enough effect; inconclusive = small, poorly fitted or top-dose-only effect, or another doubt; inactive = no such curve, though single readings can be large; an effect the other way counts as inactive or inconclusive. Unless noted, % is scaled to controls: 0 for no effect and ±100 for the full control effect.

SMILES | uPA generation | Six1-Eya2 blk | Eya2 phos inh | USP2a block | L3MBTL1 inh | CtBP-E1A blk
Cc1cc(Br)ccc1S(=O)(=O)NCc1ccccc1 | ? | 0 | -14% | 1% | 3% | nt
CC(=O)c1ccc2c(c1)C1C(Cl)C(Sc3ccccc3[N+](=O)[O-])CC1C(C(=O)O)N2 (centres undefined) | 6% | -21 | -2% | 2% | 4µM* | 4
Cc1cccc(-n2ncc3c(NCCCO)ncnc32)c1 | 1.8µM* | 0 | -12% | 0% | nt | 7
CN(C)C(Cc1ccc(Cl)cc1)C(=O)c1ccccc1 (centres undefined) | 0% | 2 | 3% | 0% | -4% | 7
Cn1c(O)c(C(c2ccncc2)c2c(O)n(C)c(=S)n(C)c2=O)c(=O)n(C)c1=S | 2% | -68* | 2% | 4% | nt | ?
COc1ccc(CN2C(=O)NC(=O)/C(=C/c3ccc([N+](=O)[O-])s3)C2=O)cc1 | -2% | ? | -7% | -2% | 28µM* | ?
Clc1ccc(C[n+]2c(-c3ccccc3)cc(-c3ccccc3)cc2-c2ccccc2)cc1 | ? | -7 | -16% | -1% | -6% | 0
CC[N+](CC)(CCCCS(=O)(=O)[O-])CCNP1(=O)C=C(c2ccccc2)OC(c2ccccc2)=C1 | ? | -2 | -2% | 2% | nt | 9
Cn1c(O)c(C(c2ccccn2)c2c(O)n(C)c(=S)n(C)c2=O)c(=O)n(C)c1=S | -6% | ? | -8% | -2% | -1% | -29
O=C(COc1ccccc1-c1ccccc1)N/N=C/c1ccccn1 | ? | 11 | -7% | 2% | 1% | nt
NC(Cc1ccc(F)cc1)c1csc(Nc2cnccn2)n1 (centres undefined) | nt | -74* | nt | nt | nt | -83*
O=C(c1ccc(S(=O)(=O)NCc2ccco2)cc1)N1CCN(Cc2ccccc2F)CC1 | ? | -5 | 8% | 0% | -5% | -5
CN1CC=C(c2c[nH]c3ccccc23)CC1 | 9% | -4 | -13% | -2% | 32µM* | 6
CN(CCc1ccccc1)Cc1c[nH]c2ccccc12 | 2.2µM* | -6 | -10% | 0% | -3% | nt
Cc1ccccc1CN1CCN(Cc2ccccc2)CC1 | 9% | -9 | 7% | -4% | 7% | -23
O=C1NC(=O)N(Cc2ccc(F)cc2)C(=O)/C1=C\c1ccc([N+](=O)[O-])s1 | -4% | ? | -4% | 0% | nt | -10
C#CCOCCOCCOCCNc1nc(N2CCN(C(=O)CCCCCCCCCCNC(=O)[C@H](CCCCN)n3cc(C[C@@H](C)CC)nn3)CC2)nc(N2CCN(C(=O)CCCCCCCCCCNC(=O)[C@H](CCCN=C(N)N)n3cc(C[C@@H](C)CC)nn3)CC2)n1 | ? | -5 | ? | 10µM* | -6% | -27
CC(C)(C)OC(=O)NCCCC[C@H](NC(=O)c1nc[nH]c1C(=O)NC1CCN(C(=O)OC(C)(C)C)CC1)C(=O)OC(C)(C)C | ? | -10 | -22% | -3% | nt | -3
COc1ccc(Cn2c(O)c(/C=N/NC(=O)c3ccncc3)c(=O)[nH]c2=O)cc1 | 5% | ? | ? | 2% | -8% | ?
Cc1ccc(S(=O)(=O)Nc2ccccc2N(C)S(=O)(=O)c2ccc(C)cc2)cc1 | ? | 1 | -4% | -7% | 7% | -21
COc1cc(OC)c2c(-c3cccc(-c4ccc(N(C)C)cc4)c3)cc(=O)oc2c1 | 1µM* | ? | -3% | -1% | ? | ?
O=C(O)c1cccc2c1NC(C(=O)O)C1CC(Sc3ccccc3[N+](=O)[O-])C(Cl)C21 (centres undefined) | 0% | ? | -7% | ? | 2.2µM* | 5
COc1ccc(NC(=O)c2cccs2)cc1C(=O)N1CCN(c2ccccc2)CC1 | ? | -7 | -11% | -2% | nt | -1
Cc1cccc(-c2noc(CN(C(=O)C(c3ccccc3)c3ccccc3)C(C)C)n2)c1 | ? | 5 | -4% | -8% | nt | -1
CCn1c(O)c(/C=N/NC(=O)c2ccccc2)c(=O)[nH]c1=S | -10% | -93* | -2% | 0% | nt | -91*
SMILES | uPA generation | Six1-Eya2 blk | Eya2 phos inh | USP2a block | L3MBTL1 inh | CtBP-E1A blk
CCOC(=O)Nc1ccc(NCc2ccc(F)cc2)nc1N | 1% | 0 | 50µM*! | ? | ? | ?
O=C(N/N=C/c1c(O)n(Cc2ccccc2)c(=O)[nH]c1=O)c1ccccc1O | 11% | -89* | 0% | -1% | 14% | 0
C/C1=C\[C@@H](C)C/C=C/[C@H]2[C@@H]3O[C@]3(C)[C@@H](C)[C@H]3[C@H](Cc4c[nH]c5ccccc45)NC(=O)[C@]32C(=O)/C=C/C(=O)[C@@H]1O | 0.79µM* | -5 | -1% | 1% | ? | -5
CN(C1=C(NC(=O)c2ccccc2)C(=O)c2ccccc2C1=O)C1CCS(=O)(=O)C1 (centres undefined) | 10µM* | -13 | -14% | 1% | -29% | -17
CCN(CC)c1ccc(N=Cc2c(O)n(Cc3ccccc3)c(=O)[nH]c2=O)cc1 | 3% | -72*! | -14% | 4% | -7% | 48
CC1(c2ccccc2)NC(=O)N(CC(=O)Nc2nc(-c3ccccn3)cs2)C1=O (centres undefined) | ? | -91* | 4% | 1% | -17% | ?
COc1cc([C@@H]2c3cc4c(cc3[C@@H](OC)[C@H]3COC(=O)[C@H]23)OCO4)cc(OC)c1O | 1.6µM* | 1 | 7% | 0% | nt | 6
C[C@H]1CCCC(=O)CCC/C=C/c2cc(O)cc(O)c2C(=O)O1 | 22% | -13 | -7% | 1% | nt | -14
C/C=C(\C)C(=O)N[C@@H](c1ccccc1)[C@@H](O)C(=O)O[C@H]1C[C@@]2(O)[C@@H](OC(=O)c3ccccc3)C3[C@](C)(C(=O)[C@H](O)C(=C1C)C2(C)C)[C@@H](O)C[C@H]1OC[C@@]31OC(C)=O (some centres undefined) | 0.71µM* | 5 | ? | -1% | nt | -3
O=C(c1ccc2c(Cl)c3c(nc2c1)CCCC3)N1CCC(N2CCCCC2)CC1 | 10µM* | 7 | -1% | 1% | -5% | 13
NC(Cc1ccc(F)cc1)c1csc(Nc2ccccn2)n1 (centres undefined) | nt | -86* | nt | nt | nt | -91*
COc1ccc(Cn2c(O)c(/C=N/NC(=O)c3ccccc3O)c(=O)[nH]c2=O)cc1 | -1% | -87* | -5% | -4% | 2% | -72*
O=c1c(O)c(-c2ccc(O)c(O)c2)oc2cc(O)ccc12 | ? | ? | nt | nt | nt | -74*
